# High-throughput results from PubChem.
# Sampled rows, rich in hits. Any-hit rate of the full collection: about 8.8%.
# HttQ103 aggreg – reduces HttQ103-GFP aggregates in PC12 cells; 1.1% of 220,000 active; Potency, µM (series often up to 46.1 µM), for inactives: at the highest dose activity change, negative = inhibition, most hits filed as inhibitors; PC12 HttQ103-GFP aggregates, Acumen cytometry, 40 h; AID 1688; also: % is scaled to controls: 0 for no effect and ±100 for the full control effect; nearly all actives have a fitted effect of over 60% in size
#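 Aggregates are detected as GFP objects 1–25 µm with signal 6 STDEV over background in lysates of induced PC12 cells. These carry Huntingtin exon 1 with 103 glutamines fused to GFP under an ecdysone promoter; compounds titrated.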
# ALDH1A1 block – ALDH1A1 (human) enzyme inhibition; Purified ALDH1A1, NADH fluorescence, propionaldehyde substrate; 7.3% of 220,000 active; P00352; Potency, µM (doses to about 75.3 µM), inactives show at the highest dose activity, negative = inhibition, most hits filed as inhibitors; active = well fitted inhibition curve with a large enough effect, not every such curve was filed as active; inconclusive = small, poorly fitted or top-dose-only effect, or another doubt; inactive = no such curve, though single readings can be large or run the other way;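 also: plate controls were no enzyme wells and a reference inhibitor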
# Target sequence (P00352 whole entry, looked up): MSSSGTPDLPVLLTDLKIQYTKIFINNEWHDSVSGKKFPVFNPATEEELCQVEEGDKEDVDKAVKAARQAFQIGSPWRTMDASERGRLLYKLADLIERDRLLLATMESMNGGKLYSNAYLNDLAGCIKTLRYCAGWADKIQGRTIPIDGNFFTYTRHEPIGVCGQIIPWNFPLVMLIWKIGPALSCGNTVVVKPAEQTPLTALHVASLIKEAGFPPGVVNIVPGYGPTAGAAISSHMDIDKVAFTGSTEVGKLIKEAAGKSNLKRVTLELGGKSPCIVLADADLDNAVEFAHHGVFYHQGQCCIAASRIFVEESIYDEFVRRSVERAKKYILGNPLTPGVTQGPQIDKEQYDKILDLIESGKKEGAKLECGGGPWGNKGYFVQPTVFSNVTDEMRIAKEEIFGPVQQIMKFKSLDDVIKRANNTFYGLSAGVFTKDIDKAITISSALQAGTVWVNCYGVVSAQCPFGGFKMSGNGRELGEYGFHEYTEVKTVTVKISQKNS
# HTT cytoprotect – cytoprotection in Huntington HTT-Q103 PC12 cell model. Potency, µM (highest dose often 56.4 µM), for inactives: cytoprotection (ATP increase), hits mostly activators. PC12 HTT-Q103 induced, cytoprotection, ATP luminescence, 40 h. 0.14% of 230,000 active. AID 1471; also: % of control where 0% means no effect; nearly all actives have a fitted effect of over 45% in size
#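 Compounds added alongside 100 nM tebufenozide, which induces toxic Q103 huntingtin exon 1-GFP in stable PC12 cells; surviving cells quantified by luminescent ATP measurement. Medium: phenol red-free DMEM, 5% equine and 5% calf serum.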
# HPGD inh – inhibitors of human 15-hydroxyprostaglandin dehydrogenase (HPGD); P15428; purified HPGD, NADH fluorescence kinetic, PGE2 substrate; Potency, µM, without a hit: at the top dose activity change, negative = inhibition, usual class: inhibitors; 4.3% of 150,000 active; active = well fitted inhibition curve with a large enough effect, not every such curve was filed as active; inconclusive = small, poorly fitted or top-dose-only effect, or another doubt; inactive = no such curve, though single readings can be large or run the other way; also: % is scaled to controls: 0 for no effect and ±100 for the full control effect
# Target sequence (P15428 whole entry, looked up): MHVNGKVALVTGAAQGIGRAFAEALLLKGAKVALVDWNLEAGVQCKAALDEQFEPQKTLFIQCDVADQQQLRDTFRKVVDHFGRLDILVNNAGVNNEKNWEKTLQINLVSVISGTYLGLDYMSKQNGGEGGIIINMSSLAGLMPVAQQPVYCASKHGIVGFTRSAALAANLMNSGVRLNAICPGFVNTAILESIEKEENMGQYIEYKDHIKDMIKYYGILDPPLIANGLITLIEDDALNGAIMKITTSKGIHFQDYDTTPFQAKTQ
#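 NADH formation kinetics: reaction with 30 uM PGE2 and 1 mM NAD+ (final), 20 nM enzyme, Tris-HCl pH 8 with Tween 20, after 15 min compound preincubation at room temperature. Fluorescence change, last versus first of five reads.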
# Lamin A splicing – LMNA splicing modulation; HeLa LMNA splicing GFP/RFP minigene ratio, 48 h; Potency, µM (series often up to 46.1 µM), for the others: at the top dose ratio change, negative = inhibition, actives largely listed as inhibitors; 0.01% of 200,000 active; active = well fitted inhibition curve with a large enough effect in the signal ratio, with a control signal flat, not every such curve was filed as active; inconclusive = small, poorly fitted or top-dose-only effect, or effect the other way, or a change in a side signal; the % refers to the signal ratio; also: % is scaled to controls: 0 for no effect and ±100 for the full control effect
#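 S3 HeLa stable clones carrying a lamin A-EGFP splicing minigene plus DsRed2 were seeded at 600 cells/well in Opti-MEM with 2% FBS, pin-dosed and incubated 48 h at 37°C. Acumen cytometry (488 nm) gave the GFP/RFP total-intensity ratio.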
# * marks the source's active call; other numbers are inactive results; ? = inconclusive; . = not tested or not shown; [ ] = remark or other dose. Unless noted, calls follow the shape of the dose curve; as a rule, active = well fitted curve in the direction sought with a large enough effect; inconclusive = small, poorly fitted or top-dose-only effect, or another doubt; inactive = no such curve, though single readings can be large; an effect the other way counts as inactive or inconclusive. Potency is read from the fitted curve at half-maximal effect.
SMILES,HttQ103 aggreg,ALDH1A1 block,HTT cytoprotect,HPGD inh,Lamin A splicing
CCc1cc(-c2n[nH]c(=S)n2C(C)c2ccccc2)cs1 (stereo unspecified),?,0.56µM*,-4%,16µM*,?
C=CCn1c(SCC(=O)NC2CCCC2)nc2scc(-c3ccco3)c2c1=O,?,7.9µM*,-8%[10 µM],?,15%
CCCCCCCCCCCCOCCOCCOCCOCCO,.,5%,-10%,-12%,.
COc1ccc(N=C2S/C(=C\c3ccc(C)o3)C(=O)N2CC(C)C)cc1,-4%[9.22 µM],8.9µM*,30%,-26%,2%
Cc1ccccc1C(=O)N1CCC(C(=O)N2CCN(S(=O)(=O)c3ccccc3F)CC2)CC1,7%,?,-36%,.,.
O=C(NC(=S)Nc1ccccc1)c1csnn1,15%,7.9µM*,-19%,-29%,9%
COC(C)=O,.,?,-12%,-2%,.
C[Si](C)(C)C#Cc1ccccc1NC(=S)Nc1ccccc1,.,13µM*,-42%,?,.
CCOc1ccc(CNC(=O)CN2C(=O)CCn3nc(-c4cn(C)c5ccccc45)cc32)cc1OC,.,.,.,.,-22%[46 µM]
Cc1nn(-c2ccccc2)c2c1N(CC(=O)N1CCN(c3cccc(Cl)c3)CC1)C(=O)CS2,.,.,.,.,-8%[46 µM]
Cc1ccc(CNC(=O)C(Cc2ccccc2)NS(=O)(=O)c2ccc(Br)s2)cc1 (stereo unspecified),25µM*,-10%,.,-4%,?
N#CCC(=O)c1sccc1-n1cccc1,9%,-9%,7%,.,?
Cc1cc(C)cc(NC(=O)Cn2c(C)cc(C)c(C#N)c2=O)c1,.,.,.,.,8%[46 µM]
CCOc1cc(CNc2ccccc2)cc(Br)c1OCC(=O)NC(C)(C)C,35µM*,?,-33%,-12%,4%
CCC(=O)OCN1C(=O)C=CC1=O,.,1µM*,-63%[10 µM],?,.
O=C(NC1CCCCCC1)c1ccc2c(c1)sc1nc(-c3ccccc3)cn12,.,.,.,.,16%[46 µM]
O=C(Nc1ccc(NC(=O)c2ccco2)c(Cl)c1)c1ccccc1,29%[9.22 µM],?,10%[10 µM],.,?
CCN1/C(=C/C(C)=C/c2sc3ccccc3[n+]2CC)Sc2ccccc21,1.1µM*,?,-186%,.,.
COc1ccc(S(=O)(=O)c2c(Nc3ccc(C)cc3)sc(C(=O)c3ccc4c(c3)OCO4)c2N)cc1,.,.,.,.,-23%[46 µM]
COc1ccccc1NS(=O)(=O)c1cc(NC(=O)c2cc[n+]([O-])cc2)ccc1N1CCCC1,3%,7.9µM*,-24%,.,-10%[46 µM]
CN1C(=O)/C(=N/OC(=O)c2ccccc2)c2ccccc21,-1%,?,10%,14µM*,11%
Cc1nc(SCC(=O)c2cccc([N+](=O)[O-])c2)n[nH]1,?,?,11%[10 µM],-28%,-8%
COc1ccc(S(=O)(=O)N2CCC(C(=O)N3CCc4ccccc4C3)CC2)cc1,-19%,?,-11%,35µM*,?
CCCOC(=O)COC(=O)c1ccccc1NC(=O)c1ccccc1,19%,?,9%[10 µM],-21%,1%
CCN1C(C)=C(C(=O)OC)C(c2ccccc2)N2C(=O)[C@](O)(C(=O)OC)CC(C#N)=C12 (stereo partly specified),.,4%[13.5 µM],-12%[10 µM],.,.
SMILES,HttQ103 aggreg,ALDH1A1 block,HTT cytoprotect,HPGD inh,Lamin A splicing
COc1cc(OC)cc(-c2n[nH]c(=S)n2-c2ccc3c(c2)OCO3)c1,7%,5%,-5%[10 µM],25µM*,2%
O=C(Nc1ccncc1)c1ccc2c(c1)C(=O)N(C1CCCCC1)C2=O,-7%,7.1µM*,-15%,-11%,?
CCN(CC)c1nn2c(=O)c(C(=O)NCc3ccc(N(C)C)cc3)cnc2s1,.,.,.,.,3%[46 µM]
O=C(NC(=S)N1CCN(c2ccccn2)CC1)c1ccco1,-2%[9.22 µM],11µM*,3%[10 µM],.,.
COc1ccc(C(=O)/C=C/NCc2ccc(F)cc2)cc1OC,-1%[9.22 µM],22µM*,-20%[10 µM],.,.
CN(C)c1ccc(/C=C/c2cc[n+](C)cc2)cc1,2.5µM*,14µM*,-70%,-6%,?
O=C(c1noc2c1CCCCC2)N1CCN(c2ccc(Cl)cc2)CC1,.,.,.,.,-4%[46 µM]
CCCCc1c(CCC)c(=N)c2ccccc2n1C,8.9µM*,-5%,-4%[10 µM],-22%,15%
c1ccc(-c2nc(-c3ccco3)cs2)nc1,-16%,?,2%,-10%,27%
Cc1cc(OCC(=O)NCC2(N3CCOCC3)CCCCC2)ccc1Cl,.,.,.,.,5%[46 µM]
C[C@]12C=CC(=O)C=C1CCC1C2C(=O)C[C@]2(C)C1CC[C@]2(O)C(=O)CO (stereo partly specified),.,-3%,-8%,-12%,.
Cc1cn2c(=O)cc(COC(=O)c3ccc(NC(=O)c4ccccc4C)cc3)nc2s1,.,.,.,.,-7%[46 µM]
CN(C)c1ccc(CNC(=O)C2CCC(CNc3c(N4CCCCC4)c(=O)c3=O)CC2)cc1 (stereo unspecified),21%[9.22 µM],.,1%[10 µM],.,.
CN1CCN(c2ncc3nc(-c4cccc(C#N)c4)c(=O)n(C)c3n2)CC1,.,?,3%,.,-17%
O=[N+]([O-])c1cccc(/C=N/n2cnnc2)c1O,?,-4%,-1%[10 µM],-11%,-6%
CN=C1SC(CC(=O)Nc2ccc(F)cc2F)C(=O)N1/N=C/c1ccc(OC(F)F)c(OC)c1 (stereo unspecified),8%[9.22 µM],12%,-44%[1.9 µM],.,4%[9.22 µM]
Cc1cccc(NC(=O)N(Cc2cc3cc(C)ccc3[nH]c2=O)CC2COCCO2)c1 (stereo unspecified),-5%[9.22 µM],32µM*,-20%[10 µM],.,.
Cc1cc(/C=N/n2cnnc2)c(C)n1-c1ccc(OCc2ccc(Cl)cc2)cc1,2.5µM*,?,-63%,-22%,?
CN(C)S(=O)(=O)c1ccc(C(=O)OCC(=O)Nc2sc3c(c2C#N)CCCCC3)cc1,0%,-15%,-1%[10 µM],-4%,3%
CC(=O)N1CCC(N(Cc2ccco2)C(=O)Nc2ccc(Br)cc2F)CC1,.,.,.,.,2%[46 µM]
CCOc1ccc(/C=N/N(C)c2ccccc2)cc1OC,0%[9.22 µM],7.9µM*,-31%,-10%,1%
O=C(CSc1nc2ccccc2c(=O)[nH]1)Nc1ccc(S(=O)(=O)N2CCCC2)cc1,-15%,2.2µM*,-27%[10 µM],14µM*,?
CC(=O)c1ccc(NC(=O)c2nc3ccccc3n(C)c2=O)cc1,.,.,.,.,-1%[46 µM]
CCCc1[nH]nc2c1C(c1cccnc1)C(C#N)=C(N)O2 (stereo unspecified),-2%,14µM*,-34%,-6%,-4%
CCc1cccc2c(C(=O)CCl)c[nH]c12,?,8.9µM*,-56%[10 µM],.,?
SMILES,HttQ103 aggreg,ALDH1A1 block,HTT cytoprotect,HPGD inh,Lamin A splicing
CC(=O)Nc1ccc(S(=O)(=O)NCC2CCC(C(=O)NC3CCCCCC3)CC2)cc1 (stereo unspecified),-23%,11%,.,-18%,?
Cc1ccc(S(=O)(=O)NCCCNS(C)(=O)=O)cc1,-7%,?,11%,-6%,0%
Cc1oc2c(c1C(=O)NCc1cccc(Br)c1)C1=NCCN1C=N2,.,.,.,.,4%[46 µM]
COc1cc2c(cc1OC)C(c1ccc(-c3ccc(Cl)cc3Cl)o1)=NCC2,14µM*,1%,-104%,-4%,?
Cc1nn(CCC(N)=S)c2nc(-c3cccs3)cc(C(F)(F)F)c12,0%,13µM*,-4%[10 µM],28µM*,-7%
COc1ccc(-c2nc3cnc(N(C)C)nc3n(CCc3ccccc3)c2=O)cc1,.,?,?,-28%,.
CCc1ccc(NC(=S)NCc2cccnc2)cc1,21%[9.22 µM],1%,-2%[10 µM],.,.
